Bioassay records: PubChem BioAssay, Broad Institute
PD-1 reverse act – reversal of PD-1 mediated T-cell inhibition. primary human CD4 T cells, PD-L1 beads, CellTiter-Glo 96 h. activation, % (test concentration not listed). 29,000 tested, under 10 active. AID 2316; call rule not given here;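 also: 0% = median vehicle wells and 100% = positive control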
YB-1 expression – YB-1 expression inhibition; 30,000 compounds, 0.37% hits; AID 434959; delta delta Cp (YB-1 minus CDIP) (no concentration beside the values); U2OS, qRT-PCR YB-1 vs CDIP delta delta Cp, 16 h; active compounds read high; zero = DMSO, each unit about twofold;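 active = delta delta Cp rounded down to an integer at or above 3, about 3 SD of DMSO wells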;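 also: higher means less YB-1 transcript or more CDIP transcript relative to DMSO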
ROS inducer – cancer cell ROS induction. U2OS ROS induction, H2DCF-DA fluorescence. ROS induction (% of piperlongumine), % at 10 µM. 46,000 compounds, 2% hits; in the data active = ROS induction above about 79%, passing the limit was not always enough;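 also: 0% = DMSO vehicle median and 100% = reference compound median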
Starred values were filed as active, the others as inactive; ? = inconclusive; / = not tested or not shown. Rows were chosen to be rich in hits. Some 2.3% of all compounds tested hit in one or more screens of this group.

SMILES	PD-1 reverse act	YB-1 expression	ROS inducer
C[C@H]1CN([C@@H](C)CO)C(=O)c2cc(NC(=O)Cc3ccccc3)ccc2O[C@@H]1CN(C)Cc1ccc(Oc2ccccc2)cc1	/	-0.314	190.0*
COc1ccc(Cc2nccc3cc(OC)c(OC)cc23)cc1OC	-0.7	0.686	10.8
C[C@H]1CN([C@@H](C)CO)C(=O)c2cc(N(C)C)ccc2O[C@@H]1CN(C)Cc1ccc(-c2ccccc2)cc1	-1.0	0.202	206.0*
CCn1c(SCC(=O)Nc2ccc(F)cc2F)nnc1-c1ccccc1OC	-0.6	/	1.6
C[C@@H]1CN([C@@H](C)CO)C(=O)c2cc(NC(=O)Cc3ccccc3)ccc2O[C@H]1CN(C)C(=O)Nc1ccc(C(F)(F)F)cc1	-1.0	-0.313	9.1
S=c1[nH]nc(C2CCCCC2)n1/N=C\c1ccncc1	/	/	52.5
COc1ccc([Si](C)(C)[C@@H]2[C@@H](CCO)O[C@]3(C(=O)N(Cc4ccc(NC(=O)[C@H](C)O)cc4)c4ccccc43)[C@H]2C)cc1	/	-0.283	90.8*
C[C@H](CO)N1C[C@H](C)[C@H](CN(C)S(=O)(=O)c2ccc(Cl)cc2)Oc2ccc(NC(=O)Cn3cnnn3)cc2CC1=O	0.8	0.0511	126.3*
O=C(NO)c1cccc(C(=O)N/N=C/c2cc(F)ccc2O)c1	/	-0.203	-10.2
C[C@H](CO)N1C[C@H](C)[C@H](CN(C)Cc2ccc(Cl)c(Cl)c2)Oc2ccc(NC(=O)CCC(F)(F)F)cc2CC1=O	0.4	0.14	150.7*
Cc1ccc(-c2cc(C(F)F)n3ncc(C(=O)NCCCN4CCOCC4)c3n2)cc1	-6.1	/	137.1*
O=C(Nc1ccc2c(c1)S(=O)(=O)c1cc(NC(=O)C3CCCCC3)ccc1-2)C1CCCCC1	/	/	17.7
C[C@H](CO)N1C[C@H](C)[C@H](CN(C)Cc2ccc(-c3ccccc3)cc2)Oc2ccc(NC(=O)Cc3ccccc3)cc2CC1=O	-0.3	0.231	27.5
COc1ccc([Si](C)(C)[C@H]2[C@H](CCO)O[C@@]3(C(=O)N(Cc4cccc(N5CCC5=O)c4)c4ccccc43)[C@@H]2C)cc1	/	-0.0374	106.8*
O=S(=O)(c1ccccc1)N1CCN(CC(O)COc2ccc3c(c2)CCC3)CC1 (stereo not given)	-1.2	/	6.8
Cc1nnc(SCC(=O)Nc2ccc(Br)c(C)c2C)s1	1.8	/	/
OCCN(CCO)c1nc(-c2ccccc2)nc2sc(-c3ccccc3)cc12	-5.5	/	115.8*
CCOC(=O)c1cnc2cc(C(F)(F)F)ccc2c1N(C)Cc1ccccc1	-2.7	0.708	61.5
COc1cc(N)c(C#N)cc1OC	/	/	10.2
COC(=O)CCCCCCC(=O)N/N=C/c1ccc(NC(=O)OC(C)(C)C)cc1	/	0.165	35.2
C[C@H](CO)N1C[C@H](C)[C@H](CN(C)C(=O)Nc2cccc3ccccc23)Oc2ncc(-c3cc4ccccc4o3)cc2C1=O	/	0.483	115.3*
CNC(=O)C(C)n1nc(C)c2sc3ccccc3c2c1=O (stereo not given)	/	/	14.6
Cc1cc(C(=O)Nc2cccc3c2O[C@@H](CN(C)Cc2ccccc2)[C@@H](C)CN([C@H](C)CO)C3=O)n(C)n1	0.0	0.0378	-0.6
O=C(Cn1c(-c2cccs2)cc2ccccc21)N1CCCCC1	/	/	-3.3
C[C@H]1CN([C@@H](C)CO)C(=O)Cc2cc(NC(=O)C3CCCCC3)ccc2O[C@@H]1CN(C)Cc1ccc2c(c1)OCO2	/	0.177	-3.3
SMILES	PD-1 reverse act	YB-1 expression	ROS inducer
CC1Oc2c3c(c4c(-c5ccccc5)cc(=O)oc4c2C(=O)C1C)OC(C)(C)C=C3 (stereo not given)	/	-0.683	114.0*
COc1ccc([Si](C)(C)[C@@H]2[C@@H](CC(=O)N3Cc4ccccc4C[C@H]3CO)O[C@]3(C(=O)N(C)c4c(Br)cc(C)cc43)[C@H]2C)cc1	/	-0.0812	21.8
C[C@@H]1CN([C@H](C)CO)C(=O)c2cc(N(C)C)ccc2O[C@H]1CN(C)Cc1ccc(-c2ccccc2)cc1	-2.5	-0.134	-1.8
COc1ccc(C(C)(C)C)cc1NC(=S)Nc1ccc(S(=O)(=O)Nc2ncccn2)cc1	-3.6	/	-3.2
Cc1[nH]c2ccccc2c1Sc1ccccc1	-2.7	-0.0808	4.9
C[C@@H]1CN([C@@H](C)CO)C(=O)c2cc(NC(=O)Cc3ccccc3)ccc2O[C@H]1CN(C)Cc1ccccc1	1.0	-0.117	-5.1
CCc1nc(-c2ccc(OC)cc2)cc2cc(OC)c(OC)cc12	-0.6	-0.479	108.7*
O=C(CSCc1cnn(-c2ccccc2)c1-n1cccc1)Nc1ccccc1Br	/	/	5.2
O=c1c2ccccc2nc(SCc2cccc3nsnc23)n1-c1ccccc1	-1.9	/	4.7
C=CCNC(=O)[C@H]1[C@@H]2C(=O)O[C@@H](c3ccccc3)[C@@H](c3ccccc3)N2[C@@H](c2ccc(OCCO)cc2)[C@]12C(=O)Nc1ccc(C#CC3(O)CCCCCC3)cc12	/	-0.491	49.0
O=C(CCCSc1nc(-c2ccco2)cc(C(F)(F)F)n1)NC1CCCC1	-0.1	0.299	18.3
Cc1cc(C(=O)Nc2cccc3c2O[C@@H](CN(C)Cc2ccc(-c4ccccc4)cc2)[C@H](C)CN([C@@H](C)CO)C3=O)n(C)n1	-0.7	-0.308	?
CNC(=O)C1CCN(S(=O)(=O)c2ccc3c(c2)nc(C)n3C2CCCC2)CC1	/	/	-17.2
O=C(Cn1c(-c2cccs2)cc2ccccc21)NC1CCCCC1	/	/	115.1*
CCn1c(SCC(=O)Nc2ccccc2C)nc2ccccc2c1=O	-0.6	/	-6.0
CN(C)C(=O)N1CCC(C(=O)N2CCC3(CC2)OCCO3)CC1	/	/	-13.2
COc1ccc([Si](C)(C)[C@@H]2[C@@H](CCn3cc(CCO)nn3)O[C@]3(C(=O)N(Cc4ccc(N5CCOC5=O)cc4)c4ccccc43)[C@H]2C)cc1	/	-0.305	39.2
COC(=O)/C=C1/C(=O)N/C(=N\c2nc(C)cc(C)n2)N1c1cccc(C)c1	-0.1	-0.126	102.8*
COC(=O)c1c(NC(=O)CN(c2cc(C)ccc2C)S(C)(=O)=O)sc2c1CCCC2	2.1	/	36.4
O=C(NCCN1CCNC1=O)c1sc2ccccc2c1Cl	/	/	-18.4
C[C@H](CO)N1C[C@H](C)[C@H](CN(C)Cc2ccc(-c3ccccc3)cc2)Oc2c(NC(=O)c3ccncc3)cccc2C1=O	/	-0.218	63.1
Cc1cc(C(=O)Nc2cccc3c2O[C@H](CN(C)Cc2ccc(Oc4ccccc4)cc2)[C@@H](C)CN([C@H](C)CO)C3=O)n(C)n1	-5.4	0.0574	171.6*
C/C=C/[C@H](CC(=O)N1Cc2ccccc2C[C@H]1CO)[Si](C)(C)c1ccc(OC)cc1	/	0.294	94.0*
C[C@H]1CN([C@@H](C)CO)C(=O)Cc2cc(NS(=O)(=O)c3cn(C)cn3)ccc2O[C@H]1CN(C)Cc1ccc(Cl)c(Cl)c1	1.3	0.125	0.2
COc1ccc(-c2noc(CSc3nnc(-c4ccccc4)n3C)n2)cc1	0.2	/	124.6*
